Measured values published in ChEMBL document CHEMBL4513151, “CO-ADD screening of Institut Català d'Investigació Química (Spain) compounds”.
Where “and” joins values, the source holds several entries; their conditions need not be identical. Identical values can stand only once. Entries with a potency or affinity are not part of this list.

What was measured:
[1] = system: Klebsiella pneumoniae; settings: Concentration 32 ug.mL-1, ASSAY_TEST Inhibition of Bacterial Growth, detection method Absorption (OD600), MEDIA CAMHB, plate type 384well, NBS, CORNING #3640, time 18 hr
[2] = system: Candida albicans; settings: 32 ug/mL
[3] = system: Cryptococcus neoformans; settings: Concentration 32 ug.mL-1; ASSAY_TEST Inhibition of Fungal Growth; detection method Resazurin; Absorption (OD600-OD570); plate type 384well; NBS; CORNING #3640

Structure (SMILES) | Inhibition ([1]; 32 ug/mL) | Inhibition [2] | Inhibition [1] | Inhibition [3]
C[C@]12CC[C@@](c3ccc(C(F)(F)F)cc3)(O1)[C@H]1C=C[C@H](OC(=O)c3ccccc3)[C@H]12 | 10.18% and 19.4% | -0.5% and 4.46% |  | 
C[C@]12CC[C@@](C3CCCC3)(O1)[C@H]1C=C[C@H](OC(=O)c3ccccc3)[C@H]12 |  | 4.96% | 19.59% | -56.17%
C[C@]12CC[C@@](C3CC3)(O1)[C@H]1C=C[C@H](OC(=O)c3ccccc3)[C@H]12 | 19.23% and 15.4% | 3.68% and 4.72% |  | 
C=C1CC(C(=O)OC)(C(=O)OC)C[C@@H]1[C@H](c1ccccc1)n1ccc2ccc(Cl)cc21 |  | 3.75% | 17.79% | -67.72%
C=C1CC(COCc2ccc(OC)cc2)(COCc2ccc(OC)cc2)C[C@@H]1[C@@H](Nc1ccc(Br)cc1)c1ccccc1 |  | -6.97% | 3.98% | -42.12%
